From ChEMBL document CHEMBL1961873, “Compounds: GSK PKIS; Assays: Nanosyn kinase panel” (2012)

Assays:
[1] = molecular target: Glycogen synthase kinase-3 alpha (Homo sapiens) (UniProt P49840); settings: at 0.1 µM
[2] = molecular target: Glycogen synthase kinase-3 alpha (Homo sapiens) (UniProt P49840); settings: at 1 µM
[3] = molecular target: Glycogen synthase kinase-3 beta (Homo sapiens) (UniProt P49841); settings: at 0.1 µM
[4] = molecular target: Glycogen synthase kinase-3 beta (Homo sapiens) (UniProt P49841); settings: at 1 µM
[5] = molecular target: Homeodomain-interacting protein kinase 1 (Homo sapiens) (UniProt Q86Z02); settings: at 0.1 µM
[6] = molecular target: Homeodomain-interacting protein kinase 1 (Homo sapiens) (UniProt Q86Z02); settings: at 1 µM
[7] = molecular target: Homeodomain-interacting protein kinase 4 (Homo sapiens) (UniProt Q8NE63); settings: at 0.1 µM
[8] = molecular target: Homeodomain-interacting protein kinase 4 (Homo sapiens) (UniProt Q8NE63); settings: at 1 µM
[9] = molecular target: Mitogen-activated protein kinase 9 (Homo sapiens) (UniProt P45984); settings: at 0.1 µM
[10] = molecular target: Mitogen-activated protein kinase 9 (Homo sapiens) (UniProt P45984); settings: at 1 µM
[11] = molecular target: Mitogen-activated protein kinase 1 (Homo sapiens) (UniProt P28482); settings: at 0.1 µM
[12] = molecular target: Mitogen-activated protein kinase 1 (Homo sapiens) (UniProt P28482); settings: at 1 µM
[13] = molecular target: Mitogen-activated protein kinase 3 (Homo sapiens) (UniProt P27361); settings: at 0.1 µM
[14] = molecular target: Mitogen-activated protein kinase 3 (Homo sapiens) (UniProt P27361); settings: at 1 µM
[15] = molecular target: SRSF protein kinase 3 (Homo sapiens) (UniProt Q9UPE1); settings: at 0.1 µM
[16] = molecular target: SRSF protein kinase 3 (Homo sapiens) (UniProt Q9UPE1); settings: at 1 µM
[17] = molecular target: Mitogen-activated protein kinase 14 (Homo sapiens) (UniProt Q16539); settings: at 0.1 µM
[18] = molecular target: Mitogen-activated protein kinase 14 (Homo sapiens) (UniProt Q16539); settings: at 1 µM
[19] = molecular target: Mitogen-activated protein kinase 11 (Homo sapiens) (UniProt Q15759); settings: at 0.1 µM
Chain of Mitogen-activated protein kinase 11 (Homo sapiens) (Q15759 whole entry): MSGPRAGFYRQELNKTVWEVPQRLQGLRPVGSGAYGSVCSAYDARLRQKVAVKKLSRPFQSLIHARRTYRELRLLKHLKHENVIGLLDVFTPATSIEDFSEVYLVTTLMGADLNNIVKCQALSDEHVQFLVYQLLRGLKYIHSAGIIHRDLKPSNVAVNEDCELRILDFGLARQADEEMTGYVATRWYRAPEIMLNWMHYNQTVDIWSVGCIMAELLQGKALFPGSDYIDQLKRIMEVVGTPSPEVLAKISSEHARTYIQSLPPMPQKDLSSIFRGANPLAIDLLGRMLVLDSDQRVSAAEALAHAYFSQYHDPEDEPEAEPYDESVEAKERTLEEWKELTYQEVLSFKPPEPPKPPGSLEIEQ

[20] = molecular target: Mitogen-activated protein kinase 11 (Homo sapiens) (UniProt Q15759); settings: at 1 µM
[21] = molecular target: Mitogen-activated protein kinase 13 (Homo sapiens) (UniProt O15264); settings: at 0.1 µM
[22] = molecular target: Mitogen-activated protein kinase 13 (Homo sapiens) (UniProt O15264); settings: at 1 µM
[23] = molecular target: Mitogen-activated protein kinase 12 (Homo sapiens) (UniProt P53778); settings: at 0.1 µM
[24] = molecular target: Mitogen-activated protein kinase 12 (Homo sapiens) (UniProt P53778); settings: at 1 µM
[25] = molecular target: SRSF protein kinase 1 (Homo sapiens) (UniProt Q96SB4); settings: at 0.1 µM
[26] = molecular target: SRSF protein kinase 1 (Homo sapiens) (UniProt Q96SB4); settings: at 1 µM
[27] = molecular target: Phosphatidylinositol 4,5-bisphosphate 3-kinase catalytic subunit alpha isoform (Homo sapiens) (UniProt P42336); settings: at 0.1 µM
[28] = molecular target: Phosphatidylinositol 4,5-bisphosphate 3-kinase catalytic subunit alpha isoform (Homo sapiens) (UniProt P42336); settings: at 1 µM
[29] = molecular target: Phosphatidylinositol 4,5-bisphosphate 3-kinase catalytic subunit delta isoform (Homo sapiens) (UniProt O00329); settings: at 0.1 µM
Chain of Phosphatidylinositol 4,5-bisphosphate 3-kinase catalytic subunit delta isoform (Homo sapiens) (O00329 whole entry, canonical isoform): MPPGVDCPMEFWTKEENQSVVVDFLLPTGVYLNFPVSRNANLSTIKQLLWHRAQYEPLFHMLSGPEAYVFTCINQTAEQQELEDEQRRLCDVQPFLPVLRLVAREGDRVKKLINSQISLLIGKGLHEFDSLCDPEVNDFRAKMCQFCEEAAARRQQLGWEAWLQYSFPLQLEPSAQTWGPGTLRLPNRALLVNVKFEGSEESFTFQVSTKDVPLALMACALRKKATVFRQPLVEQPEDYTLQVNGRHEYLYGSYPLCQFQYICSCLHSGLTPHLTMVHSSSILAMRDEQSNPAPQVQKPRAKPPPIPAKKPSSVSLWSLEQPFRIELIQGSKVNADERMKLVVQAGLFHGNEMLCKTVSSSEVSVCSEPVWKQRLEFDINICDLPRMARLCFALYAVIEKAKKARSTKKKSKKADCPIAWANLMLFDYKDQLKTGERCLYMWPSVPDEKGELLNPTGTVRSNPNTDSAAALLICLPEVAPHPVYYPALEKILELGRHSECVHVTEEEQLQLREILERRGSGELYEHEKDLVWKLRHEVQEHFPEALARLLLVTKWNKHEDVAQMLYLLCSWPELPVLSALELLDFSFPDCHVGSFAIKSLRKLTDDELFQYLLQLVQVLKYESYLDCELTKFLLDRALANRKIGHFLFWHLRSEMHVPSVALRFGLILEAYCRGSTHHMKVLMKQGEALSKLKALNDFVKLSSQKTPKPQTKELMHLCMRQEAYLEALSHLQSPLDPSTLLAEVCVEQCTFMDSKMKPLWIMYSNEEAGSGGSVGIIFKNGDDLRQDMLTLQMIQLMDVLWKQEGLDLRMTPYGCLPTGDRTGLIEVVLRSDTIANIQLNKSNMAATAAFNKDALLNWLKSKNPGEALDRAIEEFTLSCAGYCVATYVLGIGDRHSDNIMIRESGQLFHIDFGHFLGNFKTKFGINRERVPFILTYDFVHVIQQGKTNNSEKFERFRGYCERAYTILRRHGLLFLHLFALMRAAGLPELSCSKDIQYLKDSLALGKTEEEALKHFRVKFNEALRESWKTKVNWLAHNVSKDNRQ

[30] = molecular target: Phosphatidylinositol 4,5-bisphosphate 3-kinase catalytic subunit delta isoform (Homo sapiens) (UniProt O00329); settings: at 1 µM
[31] = molecular target: Phosphatidylinositol 4-kinase beta (Homo sapiens) (UniProt Q9UBF8); settings: at 0.1 µM
[32] = molecular target: Phosphatidylinositol 4-kinase beta (Homo sapiens) (UniProt Q9UBF8); settings: at 1 µM
[33] = molecular target: Sphingosine kinase 1 (Homo sapiens) (UniProt Q9NYA1); settings: at 0.1 µM
[34] = molecular target: Sphingosine kinase 1 (Homo sapiens) (UniProt Q9NYA1); settings: at 1 µM
[35] = molecular target: Sphingosine kinase 2 (Homo sapiens) (UniProt Q9NRA0); settings: at 0.1 µM
Chain of Sphingosine kinase 2 (Homo sapiens) (Q9NRA0 whole entry): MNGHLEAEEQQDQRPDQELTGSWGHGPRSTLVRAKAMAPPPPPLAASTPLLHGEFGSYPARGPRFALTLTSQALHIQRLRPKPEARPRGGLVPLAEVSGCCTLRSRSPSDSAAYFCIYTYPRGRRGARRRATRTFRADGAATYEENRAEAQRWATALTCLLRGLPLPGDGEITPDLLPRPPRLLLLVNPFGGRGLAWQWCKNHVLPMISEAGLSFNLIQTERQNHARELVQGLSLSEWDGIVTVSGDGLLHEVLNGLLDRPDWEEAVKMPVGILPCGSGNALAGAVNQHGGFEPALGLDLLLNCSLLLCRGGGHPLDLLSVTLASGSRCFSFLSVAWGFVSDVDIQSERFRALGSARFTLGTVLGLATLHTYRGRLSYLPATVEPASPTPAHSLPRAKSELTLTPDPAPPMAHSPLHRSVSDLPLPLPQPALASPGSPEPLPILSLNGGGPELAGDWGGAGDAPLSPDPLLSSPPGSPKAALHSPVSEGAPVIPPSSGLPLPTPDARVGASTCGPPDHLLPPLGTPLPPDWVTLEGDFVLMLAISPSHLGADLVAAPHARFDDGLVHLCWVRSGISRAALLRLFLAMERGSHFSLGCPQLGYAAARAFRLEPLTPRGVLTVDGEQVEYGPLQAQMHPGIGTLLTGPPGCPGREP

[36] = molecular target: Sphingosine kinase 2 (Homo sapiens) (UniProt Q9NRA0); settings: at 1 µM
[37] = molecular target: Casein kinase II subunit alpha (Homo sapiens) (UniProt P68400); settings: at 0.1 µM
[38] = molecular target: Casein kinase II subunit alpha (Homo sapiens) (UniProt P68400); settings: at 1 µM
[39] = molecular target: Inhibitor of nuclear factor kappa-B kinase subunit alpha (Homo sapiens) (UniProt O15111); settings: at 0.1 µM
[40] = molecular target: Inhibitor of nuclear factor kappa-B kinase subunit alpha (Homo sapiens) (UniProt O15111); settings: at 1 µM
[41] = molecular target: Inhibitor of nuclear factor kappa-B kinase subunit beta (Homo sapiens) (UniProt O14920); settings: at 0.1 µM
[42] = molecular target: Inhibitor of nuclear factor kappa-B kinase subunit beta (Homo sapiens) (UniProt O14920); settings: at 1 µM
[43] = molecular target: Inhibitor of nuclear factor kappa-B kinase subunit epsilon (Homo sapiens) (UniProt Q14164); settings: at 0.1 µM
Chain of Inhibitor of nuclear factor kappa-B kinase subunit epsilon (Homo sapiens) (Q14164 whole entry): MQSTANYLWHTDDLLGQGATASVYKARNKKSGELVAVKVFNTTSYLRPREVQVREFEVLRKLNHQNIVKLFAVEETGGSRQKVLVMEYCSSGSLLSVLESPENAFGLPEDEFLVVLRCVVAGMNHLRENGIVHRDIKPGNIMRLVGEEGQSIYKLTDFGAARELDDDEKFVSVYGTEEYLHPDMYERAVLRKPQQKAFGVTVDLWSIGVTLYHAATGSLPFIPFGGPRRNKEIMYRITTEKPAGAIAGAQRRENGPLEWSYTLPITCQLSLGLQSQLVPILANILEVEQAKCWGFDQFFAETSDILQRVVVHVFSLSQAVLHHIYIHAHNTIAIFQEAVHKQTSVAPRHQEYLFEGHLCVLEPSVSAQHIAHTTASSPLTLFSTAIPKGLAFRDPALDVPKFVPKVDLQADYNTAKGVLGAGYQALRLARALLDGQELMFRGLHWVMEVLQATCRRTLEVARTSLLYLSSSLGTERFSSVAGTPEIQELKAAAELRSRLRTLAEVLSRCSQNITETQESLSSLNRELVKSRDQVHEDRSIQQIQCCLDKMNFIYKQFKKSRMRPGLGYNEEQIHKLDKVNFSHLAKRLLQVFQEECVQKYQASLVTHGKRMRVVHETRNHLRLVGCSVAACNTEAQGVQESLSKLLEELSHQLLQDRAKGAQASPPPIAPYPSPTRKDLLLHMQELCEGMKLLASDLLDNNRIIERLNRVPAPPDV

[44] = molecular target: Inhibitor of nuclear factor kappa-B kinase subunit epsilon (Homo sapiens) (UniProt Q14164); settings: at 1 µM
[45] = molecular target: Serine/threonine-protein kinase Nek1 (Homo sapiens) (UniProt Q96PY6); settings: at 0.1 µM
Chain of Serine/threonine-protein kinase Nek1 (Homo sapiens) (Q96PY6 whole entry): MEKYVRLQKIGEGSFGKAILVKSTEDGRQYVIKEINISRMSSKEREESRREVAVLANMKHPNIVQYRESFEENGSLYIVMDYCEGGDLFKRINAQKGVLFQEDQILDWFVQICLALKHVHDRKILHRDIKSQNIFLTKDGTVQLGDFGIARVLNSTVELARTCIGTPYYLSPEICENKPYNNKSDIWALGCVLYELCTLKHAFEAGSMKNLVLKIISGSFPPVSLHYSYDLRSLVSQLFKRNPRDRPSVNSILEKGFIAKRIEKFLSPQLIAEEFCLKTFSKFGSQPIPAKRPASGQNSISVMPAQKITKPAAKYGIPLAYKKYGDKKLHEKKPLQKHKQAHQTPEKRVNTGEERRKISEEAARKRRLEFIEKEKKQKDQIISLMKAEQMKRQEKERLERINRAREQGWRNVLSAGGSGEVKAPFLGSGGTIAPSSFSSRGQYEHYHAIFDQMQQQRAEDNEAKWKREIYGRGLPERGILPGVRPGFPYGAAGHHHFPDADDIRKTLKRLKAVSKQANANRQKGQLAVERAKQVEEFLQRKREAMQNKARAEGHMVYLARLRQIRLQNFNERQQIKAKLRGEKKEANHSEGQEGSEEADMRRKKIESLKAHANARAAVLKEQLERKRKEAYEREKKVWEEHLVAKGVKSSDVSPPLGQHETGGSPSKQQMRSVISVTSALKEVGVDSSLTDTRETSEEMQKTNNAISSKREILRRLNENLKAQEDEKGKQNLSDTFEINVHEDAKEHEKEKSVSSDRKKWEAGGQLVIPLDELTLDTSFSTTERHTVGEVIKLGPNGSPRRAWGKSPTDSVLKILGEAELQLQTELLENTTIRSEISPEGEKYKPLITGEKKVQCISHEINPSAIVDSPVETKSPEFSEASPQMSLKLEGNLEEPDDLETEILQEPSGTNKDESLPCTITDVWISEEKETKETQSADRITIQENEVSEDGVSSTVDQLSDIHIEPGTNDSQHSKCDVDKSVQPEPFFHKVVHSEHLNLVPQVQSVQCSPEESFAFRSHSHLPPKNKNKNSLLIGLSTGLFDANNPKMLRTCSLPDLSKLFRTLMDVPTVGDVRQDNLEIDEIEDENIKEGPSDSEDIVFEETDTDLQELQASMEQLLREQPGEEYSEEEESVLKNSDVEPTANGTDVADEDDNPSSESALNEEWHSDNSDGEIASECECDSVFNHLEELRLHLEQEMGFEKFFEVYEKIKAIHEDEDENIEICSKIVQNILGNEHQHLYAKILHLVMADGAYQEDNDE

[46] = molecular target: Serine/threonine-protein kinase Nek1 (Homo sapiens) (UniProt Q96PY6); settings: at 1 µM
[47] = molecular target: Serine/threonine-protein kinase Nek2 (Homo sapiens) (UniProt P51955); settings: at 0.1 µM
[48] = molecular target: Serine/threonine-protein kinase Nek2 (Homo sapiens) (UniProt P51955); settings: at 1 µM
[49] = molecular target: Serine/threonine-protein kinase Nek6 (Homo sapiens) (UniProt Q9HC98); settings: at 0.1 µM
[50] = molecular target: Serine/threonine-protein kinase Nek6 (Homo sapiens) (UniProt Q9HC98); settings: at 1 µM
[51] = molecular target: Serine/threonine-protein kinase Nek7 (Homo sapiens) (UniProt Q8TDX7); settings: at 0.1 µM
[52] = molecular target: Serine/threonine-protein kinase Nek7 (Homo sapiens) (UniProt Q8TDX7); settings: at 1 µM
[53] = molecular target: Serine/threonine-protein kinase Nek9 (Homo sapiens) (UniProt Q8TD19); settings: at 0.1 µM
Chain of Serine/threonine-protein kinase Nek9 (Homo sapiens) (Q8TD19 whole entry): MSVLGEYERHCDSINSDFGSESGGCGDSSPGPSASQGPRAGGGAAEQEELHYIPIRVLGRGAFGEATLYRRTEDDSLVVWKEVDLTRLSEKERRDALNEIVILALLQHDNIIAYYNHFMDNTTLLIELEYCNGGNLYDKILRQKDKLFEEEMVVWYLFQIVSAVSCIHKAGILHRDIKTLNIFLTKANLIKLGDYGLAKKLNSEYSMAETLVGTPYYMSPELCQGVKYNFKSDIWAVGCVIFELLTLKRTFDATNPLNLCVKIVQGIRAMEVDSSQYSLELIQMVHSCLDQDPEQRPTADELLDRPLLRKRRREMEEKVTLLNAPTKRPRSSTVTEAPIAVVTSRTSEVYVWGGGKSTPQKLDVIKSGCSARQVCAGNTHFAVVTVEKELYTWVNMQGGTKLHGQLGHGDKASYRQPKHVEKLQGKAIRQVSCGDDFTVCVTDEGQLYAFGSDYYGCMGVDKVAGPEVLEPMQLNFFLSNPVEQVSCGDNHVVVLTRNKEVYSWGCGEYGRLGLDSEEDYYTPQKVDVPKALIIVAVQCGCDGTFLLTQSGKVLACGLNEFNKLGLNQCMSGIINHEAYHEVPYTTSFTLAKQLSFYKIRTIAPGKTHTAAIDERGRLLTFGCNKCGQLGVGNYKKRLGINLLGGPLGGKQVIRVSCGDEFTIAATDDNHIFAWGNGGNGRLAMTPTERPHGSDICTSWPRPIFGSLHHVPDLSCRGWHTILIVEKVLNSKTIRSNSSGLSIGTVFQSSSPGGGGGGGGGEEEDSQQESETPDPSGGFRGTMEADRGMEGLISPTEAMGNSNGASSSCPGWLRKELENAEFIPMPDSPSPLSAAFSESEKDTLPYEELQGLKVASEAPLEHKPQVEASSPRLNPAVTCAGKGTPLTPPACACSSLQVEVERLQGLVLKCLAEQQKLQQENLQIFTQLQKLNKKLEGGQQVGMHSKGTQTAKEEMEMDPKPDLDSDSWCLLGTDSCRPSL

[54] = molecular target: Serine/threonine-protein kinase Nek9 (Homo sapiens) (UniProt Q8TD19); settings: at 1 µM
[55] = molecular target: Serine/threonine-protein kinase PLK1 (Homo sapiens) (UniProt P53350); settings: at 0.1 µM
[56] = molecular target: Serine/threonine-protein kinase PLK1 (Homo sapiens) (UniProt P53350); settings: at 1 µM

## CNC(=O)Oc1cc(C)c(/C=C/c2cncc(C(=O)NC)c2)c(C)c1
[1]
  inhibition: 1.71%
[2]
  inhibition: 5.29%
[3]
  inhibition: 1.23%
[4]
  inhibition: 4.75%
[5]
  inhibition: -0.37%
[6]
  inhibition: 1.2%
[7]
  inhibition: 0.96%
[8]
  inhibition: 3.81%
[9]
  inhibition: 3.14%
[10]
  inhibition: 2.28%
[11]
  inhibition: 1.83%
[12]
  inhibition: 2.04%
[13]
  inhibition: 3.1%
[14]
  inhibition: 2.72%
[15]
  inhibition: 1.79%
[16]
  inhibition: 1.43%
[17]
  inhibition: 3.47%
[18]
  inhibition: 3.16%
[19]
  inhibition: 1.39%
[20]
  inhibition: 2.35%
[21]
  inhibition: 0.06%
[22]
  inhibition: 2.61%
[23]
  inhibition: 0.49%
[24]
  inhibition: 1.7%
[25]
  inhibition: -1.34%
[26]
  inhibition: -4.31%
[27]
  inhibition: 2.83%
[28]
  inhibition: 2.08%
[29]
  inhibition: 1.65%
[30]
  inhibition: 0.21%
[31]
  inhibition: 5.69%
[32]
  inhibition: 3.41%
[33]
  inhibition: 2.31%
[34]
  inhibition: 0.63%
[35]
  inhibition: 0.57%
[36]
  inhibition: 19.7%
[37]
  inhibition: 1.53%
[38]
  inhibition: 0.66%
[39]
  inhibition: 0.51%
[40]
  inhibition: -0.7%
[41]
  inhibition: 3.06%
[42]
  inhibition: 1.89%
[43]
  inhibition: 2.27%
[44]
  inhibition: 0.9%
[45]
  inhibition: 2.1%
[46]
  inhibition: 1.49%
[47]
  inhibition: 2.52%
[48]
  inhibition: 4.05%
[49]
  inhibition: -0.26%
[50]
  inhibition: 1.16%
[51]
  inhibition: 2.46%
[52]
  inhibition: 2.99%
[53]
  inhibition: 6.95%
[54]
  inhibition: 4.01%
[55]
  inhibition: 3.92%
[56]
  inhibition: 2.75%
